Bioassay records: PubChem BioAssay, Sanford-Burnham Center for Chemical Genomics
TIM10 inh – growth inhibitors of isogenic TIM10 control yeast, primary screen, counter-screen for tim10-1 yeast inhibitor project, luminescence, uHTS; S. cerevisiae TIM10 strain growth, BacTiter-Glo luminescence, 24 h; inhibition, % at 10 µM; 330,000 tested, 1.4% active; AID 463195, 2010;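 active = inhibition of 40% or more at the single tested concentration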;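 note: wild-type TIM10 isogenic control strain grown at permissive 25 °C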
tim23-1 inh – growth inhibitors of tim23-1 mutant yeast, primary screen, luminescence, uHTS | S. cerevisiae tim23-1 growth, BacTiter-Glo luminescence, 24 h | inhibition, % at 20 µM | 330,000 tested, 1.3% active;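 active = growth inhibition of the mutant yeast at or above 50%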;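 note: temperature-sensitive mutant grown at 25 °C; plate controls were DMSO-treated mutant yeast for no effect and medium wells lacking yeast for full effect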
NALP1 yeast inh – NALP1 inflammasome inhibitors in reconstituted yeast, colorimetric, S. cerevisiae, triplicate retest | S. cerevisiae NALP1/ASC/caspase-1 growth, X-gal OD620, 72 h | inhibition, % at 10 µM | 280,000 tested, 0.61% active | AID 2071, 2009; in the data active = inhibition mostly above about 24%, no sharp cut-off; inactive = mostly below about 32%
tim10-1 inh – growth inhibitors of tim10-1 mutant yeast, primary screen, luminescence, uHTS | 330,000 tested, 2.2% active | AID 463190, 2010 | inhibition, % at 20 µM | S. cerevisiae tim10-1 ts strain growth, BacTiter-Glo, 24 h;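 active = inhibition of at least 40%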;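 note: mutant grown at 25 °C; 0% = DMSO wells with yeast and 100% = wells holding no yeast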
NLRP3 yeast inh – NALP3 inflammasome inhibitors in reconstituted yeast, primary screen, luminescence, uHTS. Yeast reconstituted NLRP3/ASC/caspase-1, beta-gal luminescence, 24 h. inhibition, % at 10 µM. 330,000 tested, 0.39% active;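 active = inhibition of 50% or more; inactive = inhibition below 50%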;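 note: plate controls were induced DMSO wells for no effect and uninduced yeast grown without galactose for full effect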
tim10-1 conf – growth inhibitors of tim10-1 mutant yeast, confirmation, single concentration, luminescence, S. cerevisiae; S. cerevisiae tim10-1 ts strain growth, BacTiter-Glo, 24 h; inhibition, % at 20 µM; shares compounds with tim10-1 inh; 7,400 tested, 56% active;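 active = inhibition of yeast growth at or above a set limit in either of two repeat tests at 20 µM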;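 note: tim10-1 mutant grown at permissive 25 °C to find synthetic lethal compounds; 0% = DMSO yeast wells and 100% = medium wells without yeast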
tim10 confirm – growth inhibitors of wild-type TIM10 yeast, confirmation, counter-screen for tim10-1 synthetic lethality project, single concentration, luminescence, S. cerevisiae. shares compounds with TIM10 inh. S. cerevisiae tim10 strain growth, BacTiter-Glo luminescence, 24 h. inhibition, % at 10 µM. 4,600 tested, 63% active. AID 463215, 2010;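 active = inhibition of yeast growth at or above a set limit in either of two replicates at 10 µM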;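 note: this counterscreen used the strain with wild-type TIM10; 0% = yeast with DMSO and 100% = medium wells lacking yeast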
tim23-1 conf – tim23-1 mutant yeast growth inhibitors, confirmation, luminescence, single concentration. shares compounds with tim23-1 inh. S. cerevisiae tim23-1 growth, BacTiter-Glo luminescence, 24 h. inhibition, % at 20 µM. 4,400 tested, 83% active;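 active = inhibition above about 39% in either of two replicate wells at 20 µM, limit read from the data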;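 note: temperature-sensitive tim23-1 mutant grown at 25 °C; 0% = DMSO wells with yeast and 100% = medium wells without yeast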
An asterisk follows results filed as active; x = no result given. Sampled rows, rich in hits. Any-hit rate of the full collection: about 4%.

SMILES	TIM10 inh	tim23-1 inh	NALP1 yeast inh	tim10-1 inh	NLRP3 yeast inh	tim10-1 conf	tim10 confirm	tim23-1 conf
CCOc1ccc(N2C(=O)/C(=C/c3ccccn3)SC2=S)cc1	15	7	0	6	9	x	x	x
CCOC(=O)c1c(C)c(C(=O)NCc2ccccn2)c(C)n1CC	-4	6	23	15	10	x	x	x
CN(C)CCNC(=S)Nc1ccccc1Cl	-12	-18	11	-15	13	x	x	x
COc1ccc(/C=C/C(=O)c2cc(F)ccc2OC(=O)c2ccc(OC)c(OC)c2)cc1OC	54*	52*	26	50*	15	46*	29	56*
Cc1ccc(OC(=O)c2ccc(C)c([N+](=O)[O-])c2)cn1	-1	7	-2	8	19	x	x	x
Cc1ccc(S/C=C\C(=O)c2ccccc2)cc1	44*	58*	10	49*	26	46*	55*	62*
O=C1OC(c2ccc(Br)cc2)=N/C1=C\c1ccco1	45*	58*	-1	57*	14	26	10	44*
COc1cc(/C=C/C(=O)c2ccc([N+](=O)[O-])o2)ccc1O	97*	96*	x	96*	49	97*	99*	99*
CCC(=O)NC(c1ccc(Cl)cc1Cl)c1ccc2cccnc2c1O (stereo not given)	6	61*	9	48*	10	25	x	52*
Cc1cc(C)c2cc(CN(CCO)C(=O)Nc3ccc(F)cc3)c(=O)[nH]c2c1	12	12	2	11	6	x	x	x
C#CCCCCCCC#CCN(C)C	-7	5	52	15	5	x	x	x
CCN(CC)c1ncnc2c1cnn2Cc1ccc(Cl)cc1	7	41	3	24	12	x	x	x
COc1ccc(-c2n[nH]c(C)c2-c2cnn(-c3ccccc3)c2)c(O)c1	50*	60*	-73	51*	21	42*	44*	50*
COC(=O)C1=C(C)N(c2cc(C)cc(C)c2)/C(=C/c2ccco2)C1=O	39	54*	8	55*	-5	28	x	50*
N/C(=N\OC(=O)c1ccco1)c1cccc(Br)c1	61*	64*	5	56*	-2	56*	54*	45*
COc1ccc(S(=O)(=O)N2CCC(C(=O)c3ccc4c(c3)OCCO4)CC2)cc1	60*	59*	-4	55*	42	55*	55*	55*
CCCn1c(NC(=O)c2cccc(S(=O)(=O)N3CCCC3)c2)nc2ccccc21	40	50*	3	41*	10	27	x	58*
Cc1ccccc1NC(=O)/C(C#N)=C/c1ccccc1C(F)(F)F	56*	56*	10	58*	18	56*	5	58*
COc1cccc(/C=C2\C(=O)N(c3cccc(C)c3)C(=O)c3ccccc32)c1	41*	75*	36	43*	0	46*	46*	68*
N/C(=N\OC(=O)c1cc(-c2ccccc2)nc2ccccc12)c1ccccn1	84*	81*	7	54*	6	31*	89*	63*
CCC1CSC(Nc2ccc(C(=O)/C=C/c3ccc(Br)cc3)cc2)=N1 (stereo not given)	50*	54*	18	45*	13	51*	48*	55*
COc1ccc(/C=C/C=C2\N=C(SC)SC2=O)cc1	57*	72*	7	51*	-2	38*	-2	22
Cc1cccc(NC(=O)CSc2nnc(Cc3ccccc3)o2)c1	16	3	-4	3	24	x	x	x
N#CCC(=O)Nc1ccc(C(F)(F)F)cc1N1CCOCC1	22	27	14	20	12	x	x	x
Fc1cccc(-n2cc(-c3ccccc3)c3c(=S)nc[nH]c32)c1	36	55*	-7	40*	8	32*	x	48*
SMILES	TIM10 inh	tim23-1 inh	NALP1 yeast inh	tim10-1 inh	NLRP3 yeast inh	tim10-1 conf	tim10 confirm	tim23-1 conf
CN(C)CCN(CC1CCCN(Cc2ccccc2F)C1)C(=O)c1ccc(F)cc1 (stereo not given)	-4	-12	6	-18	18	x	x	x
Cc1cccc(C(=O)Nc2ccc(C(=O)/C=C/c3cccnc3)cc2)c1	x	x	35	x	x	x	x	x
COc1ccc(N2CCN(CCNC(=O)CCC(=O)NNc3nc4ccccc4c4nc(C)nn34)CC2)cc1	0	12	17	17	41	x	x	x
Cc1cccc(-c2noc(CCC(=O)NCCc3ccccc3)n2)c1	7	20	7	11	28	x	x	x
COC(=O)c1ccc(C(=O)OC)c(NC(=O)CSc2cccc[n+]2[O-])c1	41*	69*	4	28	8	x	14	75*
COC(CNS(=O)(=O)c1ccc(S(=O)(=O)N2CCCC2)cc1)OC	0	4	-7	-5	9	x	x	x
O=C(NC(=S)NNC(=O)c1ccccc1[N+](=O)[O-])c1ccccc1	51*	50*	6	41*	0	52*	56*	53*
CCOC(=O)c1ccc(NC(=S)N2CCC(O)CC2)cc1	8	0	25	6	16	x	x	x
Cc1[nH]nc2c1C(c1cc(Br)cs1)C(C#N)=C(N)O2 (stereo not given)	30	61*	25	53*	19	35*	x	45*
Cc1ccc(C2=NS(=O)(=O)N(C)C(C(=O)NC3CCCC3)=C2)cc1	-6	-7	8	2	12	x	x	x
CC1CCCN(S(=O)(=O)c2ccc(C(=O)Nc3nnc(C4CC4)o3)cc2)C1 (stereo not given)	29	53*	2	46*	7	19	x	34
Cc1ccc(C(=O)Oc2cc(N)n(S(=O)(=O)c3ccc(F)cc3)n2)cc1	45*	52*	-2	49*	10	34*	49*	43*
OCCOCCNc1ncnc2c1c(-c1ccccc1)cn2-c1ccccc1	26	50*	-1	47*	18	4	x	46*
FC(F)(F)c1ccccc1/C=N/n1c(C2CCCCC2)n[nH]c1=S	33	51*	-8	48*	9	33*	x	51*
Cc1ccc(NC2=C(Cl)C(=O)OC2OC(=O)c2ccccc2)c(C)c1 (stereo not given)	18	36	-10	30	16	x	x	x
Cc1cccc2c1NC(=O)C21N2CCCC2C(C(=O)c2ccc3ccccc3c2)C12C(=O)Nc1ccccc12 (stereo not given)	43*	51*	x	46*	9	71*	66*	57*
